Calls of active or inactive are those of the source.
How the values were obtained:
[1] = E. coli DRC41 culture turbidity changes, primary screen, E. coli filamentation inducer project, strain DRC41, OD650, 48 h (AID 1152);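 note: E. coli MC1000 strain DRC41 lacking acrAB efflux pump and sulA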; details: E. coli DRC41 (acrAB sulA), higher = more signal, called active from +8 up or from −8 down
[2] = small-molecule binders of probe aLefty1, primary screen, biochemical, small-molecule microarray, 635/667 nm fluorescence (AID 1153); details: higher = more signal;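 note: score merges spot fluorescence with signal-to-noise ratio from the scanned slide images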
[3] = PSAC antagonists in infected red cells, primary screen, cell-based, P. falciparum Indochina, OD700, 1 h (AID 1154); details: P. falciparum Indochina infected RBC osmotic lysis, higher = more signal, called active from +8 up or from −8 down
[4] = PSAC antagonists in infected red cells, primary screen, cell-based, P. falciparum Indochina, OD700, 2 h (AID 1155);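 note: lysis reports solute entry through the parasite surface anion channel PSAC; channel blockers reduce lysis of infected cells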; details: P. falciparum Indochina infected erythrocytes, osmotic lysis OD700; higher = more signal, called active from +8 up or from −8 down
[5] = osmotic lysis modulators in infected erythrocytes, primary screen, PSAC antagonist project, cell-based, P. falciparum Indochina, OD700, 3 h (AID 1156); details: higher = more signal, called active from +8 up or from −8 down
[6] = PSAC antagonists in infected red cells, primary screen, cell-based, P. falciparum Indochina, OD700, 18 h (AID 1157); details: P. falciparum Indochina infected erythrocytes, osmotic lysis OD700, 18 h; higher = more signal, called active from +8 up or from −8 down
[7] = modulators of S6 phosphorylation in cells, primary screen, cell-based, A549, cytoblot, luminescence, serum-stimulated (AID 1158); details: A549 phospho-S6 cytoblot, 5 h, higher = more signal;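 note: serum-stimulated A549 lung adenocarcinoma cells; signal is phosphorylated S6 detected by cytoblot immunostaining with HRP secondary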
[8] = molecular target: NADPH oxidase 2 (Homo sapiens) (UniProt P04839); test: NOX2-dependent H2O2 signal modulators, primary screen, NOX inhibitor project, cell-based, HEK293-NOX2, PMA-stimulated, Amplex Red fluorescence (AID 1159); details: 45 min, higher = more signal, called active from +8 up or from −8 down; note: test concentration not given here
[9] = molecular target: NADPH oxidase 4 (Homo sapiens) (UniProt Q9NPH5); test: NOX4-dependent H2O2 signal modulators, primary screen, NOX inhibitor project, cell-based, HEK293-NOX4, tetracycline-induced, Amplex Red fluorescence (AID 1160); details: 45 min, higher = more signal, called active from +8 up or from −8 down
[10] = molecular target: NADPH oxidase 5 (Homo sapiens) (UniProt Q96PH1); test: NOX5-dependent H2O2 signal modulators, primary screen, NOX inhibitor project, cell-based, HEK293-NOX5, Amplex Red fluorescence (AID 1161); details: HEK293-NOX5, ionomycin, 45 min, higher = more signal
[11] = A549 cell viability effects, profiling panel, calcein-AM fluorescence, 48 h, basal (AID 1162); details: higher = more signal; note: test concentration not given here
[12] = adipocyte viability effects, profiling panel, cell-based, 3T3-L1 adipocytes, calcein-AM fluorescence, 48 h, basal (AID 1163); details: 3T3-L1 adipocytes viability, higher = more signal; note: test concentration not given here
[13] = HepG2 cell viability effects, profiling panel, calcein-AM fluorescence, 48 h, basal (AID 1164); details: higher = more signal; note: test concentration not given here
[14] = MM1S cell viability effects, profiling panel, calcein-AM fluorescence, 48 h, basal (AID 1165); details: higher = more signal;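 note: viability of MM1S multiple myeloma cells under basal unstimulated conditions; test concentration not given here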
[15] = basal RPMI8226 viability, no added stimulus, profiling panel, cell-based, calcein-AM fluorescence, 48 h, PK04 Diversity Set (AID 1166); details: RPMI8226 myeloma viability, higher = more signal;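 note: cells grown under basal conditions without added stimulus; test concentration not given here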
[16] = basal HepG2 mitochondrial membrane potential changes, profiling panel, cell-based, JC-1 fluorescence, 24 h, 100 nL compound (AID 1167); details: higher = more signal; note: test concentration not given here
[17] = basal 3T3-L1 adipocyte mitochondrial potential changes, profiling panel, cell-based, JC-1 fluorescence, 3T3-L1 adipocytes, 24 h, 100 nL compound (AID 1168); details: JC-1 mitochondrial fluorescence, higher = more signal, called active from +8 up or from −8 down; note: test concentration not given here
[18] = basal RPMI8226 mitochondrial membrane potential changes, profiling panel, cell-based, JC-1 fluorescence, 24 h, 100 nL compound (AID 1169); details: RPMI8226 myeloma, JC-1 mitochondrial potential fluorescence, higher = more signal; note: test concentration not given here
[19] = basal MM1S mitochondrial membrane potential changes, profiling panel, cell-based, JC-1 fluorescence, 24 h, 100 nL compound (AID 1170); details: higher = more signal; note: test concentration not given here
[20] = A549 lung cancer cell viability effects, profiling panel, resazurin fluorescence, 24 h, PK04 Diversity Set (AID 1171); details: higher = more signal, called active from +8 up or from −8 down; note: test concentration not given here

Chain of NADPH oxidase 5 (Homo sapiens) (Q96PH1 whole entry, looked up): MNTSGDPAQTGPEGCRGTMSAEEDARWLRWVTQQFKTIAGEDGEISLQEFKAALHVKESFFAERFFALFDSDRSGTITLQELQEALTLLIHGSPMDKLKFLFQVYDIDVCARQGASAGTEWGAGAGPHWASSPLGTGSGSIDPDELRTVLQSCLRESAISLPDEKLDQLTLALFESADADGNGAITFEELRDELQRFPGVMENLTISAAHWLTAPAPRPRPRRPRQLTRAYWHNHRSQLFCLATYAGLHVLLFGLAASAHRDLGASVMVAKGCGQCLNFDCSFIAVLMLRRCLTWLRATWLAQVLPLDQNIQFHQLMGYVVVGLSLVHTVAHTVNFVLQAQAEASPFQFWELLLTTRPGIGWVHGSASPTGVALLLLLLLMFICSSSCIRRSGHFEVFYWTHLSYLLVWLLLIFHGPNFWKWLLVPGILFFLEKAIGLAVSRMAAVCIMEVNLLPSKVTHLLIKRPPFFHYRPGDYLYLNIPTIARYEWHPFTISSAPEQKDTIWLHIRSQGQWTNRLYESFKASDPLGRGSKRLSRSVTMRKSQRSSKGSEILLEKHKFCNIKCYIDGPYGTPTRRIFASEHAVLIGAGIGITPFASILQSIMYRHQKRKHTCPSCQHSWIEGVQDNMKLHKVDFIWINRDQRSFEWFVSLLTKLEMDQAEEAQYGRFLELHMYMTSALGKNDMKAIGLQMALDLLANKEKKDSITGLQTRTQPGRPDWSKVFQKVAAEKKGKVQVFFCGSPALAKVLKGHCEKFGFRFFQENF
Chain of NADPH oxidase 4 (Homo sapiens) (Q9NPH5 whole entry, looked up): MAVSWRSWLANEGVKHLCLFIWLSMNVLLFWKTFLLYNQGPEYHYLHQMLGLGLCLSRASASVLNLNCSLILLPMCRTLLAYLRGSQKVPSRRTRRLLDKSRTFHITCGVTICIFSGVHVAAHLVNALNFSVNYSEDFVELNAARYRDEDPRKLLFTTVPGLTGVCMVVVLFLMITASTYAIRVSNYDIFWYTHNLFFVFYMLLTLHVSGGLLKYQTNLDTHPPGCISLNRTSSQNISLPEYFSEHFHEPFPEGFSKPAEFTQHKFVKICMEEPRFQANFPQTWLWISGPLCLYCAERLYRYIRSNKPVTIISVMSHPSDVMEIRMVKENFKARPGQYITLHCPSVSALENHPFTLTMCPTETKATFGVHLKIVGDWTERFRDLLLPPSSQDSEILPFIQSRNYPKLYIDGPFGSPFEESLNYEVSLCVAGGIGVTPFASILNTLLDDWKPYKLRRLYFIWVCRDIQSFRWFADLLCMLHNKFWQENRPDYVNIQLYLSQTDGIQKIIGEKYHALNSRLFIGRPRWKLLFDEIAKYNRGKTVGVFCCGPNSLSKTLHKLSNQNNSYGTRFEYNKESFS
Chain of NADPH oxidase 2 (Homo sapiens) (P04839 whole entry, looked up): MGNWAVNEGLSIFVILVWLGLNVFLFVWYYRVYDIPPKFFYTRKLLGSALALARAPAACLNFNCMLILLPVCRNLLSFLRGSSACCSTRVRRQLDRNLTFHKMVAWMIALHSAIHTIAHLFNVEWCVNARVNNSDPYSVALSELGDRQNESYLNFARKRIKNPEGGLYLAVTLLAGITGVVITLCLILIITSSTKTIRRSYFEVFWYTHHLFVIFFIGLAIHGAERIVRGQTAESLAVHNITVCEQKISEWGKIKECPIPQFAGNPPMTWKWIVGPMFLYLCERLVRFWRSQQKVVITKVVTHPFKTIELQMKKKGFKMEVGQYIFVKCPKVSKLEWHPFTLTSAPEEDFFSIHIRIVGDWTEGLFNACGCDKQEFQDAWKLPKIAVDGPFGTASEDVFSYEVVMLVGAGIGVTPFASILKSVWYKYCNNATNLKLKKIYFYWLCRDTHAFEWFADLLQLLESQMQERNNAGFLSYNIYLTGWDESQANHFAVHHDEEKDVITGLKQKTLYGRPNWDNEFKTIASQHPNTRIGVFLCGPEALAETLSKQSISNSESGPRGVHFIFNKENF

Structure (SMILES)	z-score [1]	composite z-score [2]	z-score [3]	z-score [4]	z-score [5]	z-score [6]	z-score [7]	z-score [8]	z-score [9]	z-score [10]	z-score [11]	z-score [12]	z-score [13]	z-score [14]	z-score [15]	z-score [16]	z-score [17]	z-score [18]	z-score [19]	z-score [20]
O=C(NN=C1C[C@@H](O)[C@@H](O)[C@@H]2[C@@H]3C(=O)N(c4ccc(F)cc4F)C(=O)[C@@H]3CC[C@@H]12)OCc1ccccc1	0.113 (inactive)	0.0536	3.79 (inactive)	0.326 (inactive)	-0.479 (inactive)	0.0094 (inactive)	-0.849	1.56 (inactive)	0.882 (inactive)	0.0449	0.166	-0.902	-0.903	0.655	-0.768	-0.121	1.2 (inactive)	-0.353	-0.0309	-0.0526 (inactive)
CCOC(=O)NN=C1C[C@@H](O)[C@@H](O)[C@@H]2[C@@H]3C(=O)N(C[C@@H]4CCCO4)C(=O)[C@@H]3CC[C@@H]12	1.2 (inactive)	-0.245	0.564 (inactive)	-0.243 (inactive)	0.406 (inactive)	-0.0631 (inactive)	-0.0861	-0.543 (inactive)	0.111 (inactive)	0.354	0.0693	-0.637	0.473	0.157	0.549	1.06	0.491 (inactive)	0.248	-0.895	-0.175 (inactive)
O=C1O[C@@H](c2ccccc2)[C@@H](c2ccccc2)N2[C@@H](c3ccc(O)cc3)[C@]3(C(=O)Nc4ccccc43)[C@@H](C(=O)O)[C@H]12	0.772 (inactive)	-0.0536	1.41 (inactive)	-0.968 (inactive)	1.11 (inactive)	-1.77 (inactive)	1.87	-0.215 (inactive)	-0.652 (inactive)	0.0434	-0.517	0.875	-0.308	-1.33	-1.03	-0.517	0.0106 (inactive)	-0.934	-0.536	-0.0947 (inactive)
O=C(CS)NCCCCCNC(=O)[C@H]1C[C@H]2C(=O)N3CCC[C@H]3C(=O)N2[C@H]1c1cccc(OCCO)c1	-0.0612 (inactive)	0.315	3.12 (inactive)	0.55 (inactive)	-2.35 (inactive)	0.35 (inactive)	0.345	1.45 (inactive)	0.557 (inactive)	0.557	0.631	-0.367	0.432	-0.0388	-0.198	2.21	0.0249 (inactive)	-0.736	-0.419	0.477 (inactive)
O=C1[C@H]2[C@H]3[C@H](O)[C@H](O)CC(=NO[C@@H]4O[C@H](CO)[C@@H](O)[C@H](O)[C@H]4O)[C@@H]3CC[C@H]2C(=O)N1Cc1ccccc1	0.755 (inactive)	-0.115	1.3 (inactive)	0.893 (inactive)	0.742 (inactive)	0.475 (inactive)	0.62	0.0811 (inactive)	1.14 (inactive)	-0.0503	0.255	-0.612	-0.379	-0.176	1.03	0.981	-0.173 (inactive)	-0.61	-1.98	0.222 (inactive)
COC(=O)[C@@]1(Cc2ccc(F)cc2)[C@@H]2C(=CC(=O)[C@H]2CC(=O)C(=O)N(C)C)CN1C(=O)c1ccccc1	-0.975 (inactive)	0.589	3.38 (inactive)	1.81 (inactive)	-0.25 (inactive)	1.45 (inactive)	0.172	0.507 (inactive)	1.3 (inactive)	-0.494	-1.29	-1.34	0.201	-1.24	-2.67	2.62	0.441 (inactive)	-0.817	-2.01	-1.73 (inactive)
COc1cccc([C@@H]2Oc3ccc(Br)cc3C(=O)[C@H]2O)c1	0.91 (inactive)	-0.0464	20 (active)	3.35 (inactive)	-0.0836 (inactive)	0.592 (inactive)	-0.256	0.658 (inactive)	-1.89 (inactive)	-0.879	1.31	-0.397	-1.24	-3.44	-1.73	-3.15	-0.584 (inactive)	-0.0726	-1.31	-0.269 (inactive)
CCCCC(=C=CC[C@H](O)c1ccccc1OCCO)C[C@H](O)COCc1ccccc1	-0.16 (inactive)	-0.0544	12 (active)	1.72 (inactive)	0.725 (inactive)	0.921 (inactive)	-0.424	-1.02 (inactive)	-1.37 (inactive)	-2.05	0.395	0.0907	0.514	-2.92	-1.29	-0.0498	-0.643 (inactive)	-0.621	-0.611	0.189 (inactive)
CCOC(=O)NN=C1C[C@@H](O)[C@@H](O)[C@@H]2[C@@H]3C(=O)N(C4CCCCC4)C(=O)[C@@H]3CC[C@H]12	-1.02 (inactive)	-0.288	3.79 (inactive)	0.323 (inactive)	0.822 (inactive)	0.574 (inactive)	-0.0238	2.18 (inactive)	-1.17 (inactive)	-1.46	-0.392	1.04	0.31	-0.796	-1.06	-0.0619	-1.05 (inactive)	-0.527	0.51	-1.23 (inactive)

From PubChem BioAssay
